Data on 46 compounds can be found in PubChem BioAssay.

For test [1], the system named is Aerobactin synthetase IucA (Klebsiella pneumoniae, hypervirulent). Kind of test: IucA enzyme inhibition, biochemical, LOPAC library, absorbance readout (AID 1346212).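 Also: 100% = no compound wells and 0% = no enzyme wells.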 The following applies: IucA enzyme assay, absorbance (OD) readout; stronger effect = lower value;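 tested at 8 µM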.
Test [2] in a line: circadian clock period modulators, cell-based, LOPAC library, luminescence reporter (AID 2774).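 Also: values are relative to mean of DMSO wells on each plate.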 The note with it: circadian reporter cells, at 7 µM, actives lie on both sides.
Test [3] deals with Hepatitis C virus NS3 helicase. The test is described as follows: HCV NS3 helicase inhibitors, primary screen, biochemical, fluorescence polarization, LOPAC1280 library (AID 687035; in the data active = inhibition above about 37%). The following applies: Purified HCV NS3 helicase, Cy5-dT15 ssDNA binding fluorescence polarization; stronger effect = higher value; concentration not given here. A general note: Polarisation of emitted light reports the rotation of a fluorescent probe.

A short description of test [4]: Cy5 fluorescence quenching or enhancement artefacts, artefact control for HCV NS3 helicase inhibitor project, biochemical, LOPAC1280 (AID 687037). The following applies: Cy5-DNA-NS3h complex fluorescence interference counterscreen.
The nature of test [5]: sensitizers of A549 cells to miR-34 induction, primary screen, imaging, A549 dox-inducible miR-34, nuclei and caspase counts (AID 1347080;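 active = compounds whose cell count with miR-34 switched on is under 0.7 times the count with it off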). The note with it: A549 miR-34 inducible, Hoechst nuclei count, 48 h.
Test [6] can be described thus: phospholipid biosynthesis inhibitors in animal cells, primary screen, cell-based, LOPAC library, screen 4 (AID 1347384). The note with it: phospholipid biosynthesis inhibition screen, at 10 µM.
A short description of test [7]: viability rescue of complex I mutant cybrids, primary screen, cell-based, galactose medium, ATP luminescence (AID 1645843;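 active = z-score of at least 1.8 in each of two replicates, scored against plate mean and spread of sample wells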;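 also: positive z means more ATP and so rescue of galactose-driven cybrid death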). The note with it: complex I mutant cybrid cells, 72 h, stronger effect = higher value.
The nature of test [8]: liver-stage malaria parasite growth inhibition, primary screen, cell-based, HepG2, luciferase luminescence, HepG2 viability (AID 624349; in the data active = parasite load remaining mostly below about 12%, no sharp cut-off; inactive = mostly above about 10%;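 also: 100% = mean of DMSO negative control wells on the same plate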). The note with it: P. berghei liver stage in HepG2, luciferase luminescence, concentration not given here; parasite load remaining: stronger effect = lower value; viability: measured here: HepG2 viability without parasites.
Test [9] in a line: growth inhibition of DIPG glioma cells, dose response, cell-based, SU-DIPG-XIII, MIPE4.0, CellTiter-Glo, qHTS (AID 1347061; cut-off not given, nearly all actives have AC50 up to about 37 µM;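 also: cells exposed to compound for 48 hours before readout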). The following applies: SU-DIPG-XIII viability, CellTiter-Glo ATP luminescence. (In general: ATP-based viability assays read luminescence as a measure of living cells.)
The nature of test [10]: growth inhibition of DIPG glioma cells, dose response, cell-based, JHH-DIPG-1, MIPE4.0, CellTiter-Glo, qHTS (AID 1347062; cut-off not given, nearly all actives have AC50 up to about 27 µM;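 also: cells exposed to compound for two days before readout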). The following applies: JHH-DIPG-1 viability, CellTiter-Glo ATP luminescence.
Test [11] in a line: growth inhibition of DIPG glioma cells, dose response, cell-based, SU-DIPG-IV, MIPE4.0, CellTiter-Glo, qHTS (AID 1347063; cut-off not given, nearly all actives have AC50 up to about 30 µM;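 also: compound exposure lasted 48 hours before the viability readout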). The note with it: SU-DIPG-IV viability, CellTiter-Glo ATP luminescence.
Test [12] is described as follows: growth inhibition of DIPG glioma cells, dose response, cell-based, SU-DIPG-XIII, MIPE5.0, CellTiter-Glo, qHTS (AID 1347064; cut-off not given, nearly all actives have AC50 up to about 23 µM;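 also: cells exposed to compound for 48 hours before the viability read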). The following applies: SU-DIPG-XIII viability, CellTiter-Glo ATP luminescence.
A short description of test [13]: SU-DIPG-VI glioma cell viability, MIPE4.0 library, CellTiter-Glo luminescence, qHTS (AID 1347066; cut-off not given, nearly all actives have AC50 up to about 30 µM;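 also: cells exposed to compound for 48 hours before readout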). The following applies: CellTiter-Glo ATP luminescence.
Test [14] can be described thus: JHH-DIPG-1 glioma cell viability, MIPE5.0 library, CellTiter-Glo luminescence, qHTS (AID 1347067; cut-off not given, nearly all actives have AC50 up to about 26 µM;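 also: cells exposed to compound for 48 hours before readout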). The following applies: JHH-DIPG-1 glioma viability, CellTiter-Glo ATP luminescence.
The nature of test [15]: inhibitors of Cryptococcus chitosan production, flow cytometry, Cibacron Brilliant Red staining (AID 1347148).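 Also: compound exposure lasted three days at 37 degrees C.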 The note with it: Cryptococcus neoformans chitosan, stronger effect = lower value; at 10 µM unless noted. A general note: In flow cytometry, cells or beads pass a laser one at a time.
The mark [16] stands for this setting: measured here: relative caspase fold change +Dox/-Dox.
Where [17] appears, read: measured here: total cells with miR-34 induction, stronger effect = lower value.
[18] abbreviates: measured here: total cells without miR-34 induction.

“And” between values parts separate entries of the source, which are not always exact repeats. Equal entries are not always repeated. Inconclusive results are not listed. The source made the active and inactive calls. Unless noted, no rule for the calls is given here.

A word on the remaining activity: it is the signal under treatment as a percentage of the control signal. In general, inhibition refers to the drop in the measured response relative to a control, in per cent. What is called viability is a read-out of living cells in per cent, often relative to untreated cells. In general, AC50 refers to the midpoint of the concentration-response curve, whichever way the signal moves.

On to `O=C(O)c1cc(=O)cc(C(=O)O)[nH]1`, for which, in [1], the remaining activity was 122% (inactive).

For the compound `COc1ccc2c(c1OC)C(=O)O[C@@H]2[C@H]1c2c(cc3c(c2OC)OCO3)CCN1C`, in [1], the remaining activity is 112% (inactive).

Regarding `OCCN1CCN(CC/C=C2/c3ccccc3Sc3ccc(C(F)(F)F)cc32)CC1`, the remaining activity in test [1] was 105% (inactive). Still for that read-out and setting: the result for `CCN(CC)CC#CCOC(=O)C(O)(c1ccccc1)C1CCCCC1` (stereo not drawn) reads 118% (inactive); that for `CN(C)C(=O)/N=N/C(=O)N(C)C`, 93.2% (inactive); that for `OC[C@H]1O[C@@H](n2cnc3c(N[C@H]4CC5CCC4C5)ncnc32)[C@H](O)[C@@H]1O` (stereo partly drawn), 99.3% (inactive).

For `NC(N)=Nc1nc(CSCC/C(N)=N/S(N)(=O)=O)cs1`, the remaining activity in [1] is 102% (inactive). The same measure, in the same setting: the value for `COc1ccccc1N1CCN(CC(O)COc2cccc3ccccc23)CC1` (stereo not drawn) was 96.1% (inactive); that for `COc1cc(C(=O)OCCCN2CCCN(CCCOC(=O)c3cc(OC)c(OC)c(OC)c3)CC2)cc(OC)c1OC` was 116% (inactive). Turning to `CCN1CCc2nc(N)oc2CC1`, the remaining activity in test [1] is 119% (inactive).

As to `Cn1c(=O)c2c(nc(/C=C/c3cccc(Cl)c3)n2C)n(C)c1=O`, the remaining activity in test [1] is 88.1% (inactive).

In the case of `NC(=O)c1ncn([C@@H]2O[C@H](CO)[C@@H](O)[C@H]2O)c1O`, the remaining activity in [1] was 122% (inactive).

Turning to `COC(=O)c1c(-c2cc(OC)c(OC)c(OC)c2)c2ccnc(OCc3ncccn3)c2c(=O)n1Cc1ccnc(C)c1`, in test [1], the remaining activity is 101% (inactive).

For the compound `Cc1ccc(C(=O)O[C@H](C(=O)O)[C@@H](OC(=O)c2ccc(C)cc2)C(=O)O)cc1` (tested in a mixture with another compound), the remaining activity in [1] was 112% (inactive).

Consider `CN(C)c1cc2c(Nc3ccc4c(cnn4Cc4ccccc4)c3)ncnc2cn1`, for which the remaining activity in test [1] is 115% (inactive). The same measure, in the same setting: the value for `NC(=Nc1ccccc1)NC(=O)c1nc(Cl)c(N)nc1N` was 105% (inactive). Turning to `Nc1cc(Cl)c(NC2=NCCN2)c(Cl)c1`, the remaining activity in test [1] was 118% (inactive). On the same count and under the same terms, the result for `O=Nc1c(-c2c(O)[nH]c3cc(Br)ccc23)[nH]c2ccccc12` reads 113% (inactive); that for `CN(C)CC[C@@H](c1ccc(Br)cc1)c1ccccn1`, 88.6% (inactive); that for `COC1(C2=NCCN2)COc2ccccc2O1` (stereo not drawn), 105% (inactive).

As for `CSC(=N)N`, in test [1], the remaining activity was 123% (inactive). The same measure, in the same setting: the value for `CN1CC[C@]2(CCN3CCc4c(oc5ccccc45)[C@@H]3C2)N(C)C1=O` was 109% (inactive). On the same count and under the same terms, the result for `NC(N)=NC(=O)c1nc(Cl)c(N2CCCCCC2)nc1N` reads 120% (inactive); that for `CCCn1cnc2c1c(=O)n(CCCCC(C)=O)c(=O)n2C`, 93.8% (inactive). Still for that read-out and setting: the value for `CN(CC[C@@H](Oc1ccc(C(F)(F)F)cc1)c1ccccc1)CC(=O)O` was 118% (inactive); that for `CC(C)NCC(O)COc1ccc(CCOCC2CC2)cc1` (stereo not drawn) was 123% (inactive); that for `c1ccc(-c2ccccn2)nc1` was 75.1% (inactive). As for `O=C1C(SCCO)=C(SCCO)C(=O)c2ccccc21`, the remaining activity in test [1] was 117% (inactive). Turning to `COc1ccc(NC(=O)c2ccc(-c3ccc(-c4noc(C)n4)cc3C)cc2)cc1N1CCN(C)CC1`, the remaining activity in test [1] is 112% (inactive).

Consider `O=C1N=c2cc(Cl)c(Cl)cc2=NC1=O`, for which the remaining activity in [1] is 110% (inactive). The same measure, in the same setting: the result for `NC1CONC1=O` (stereo not drawn) reads 120% (inactive); that for `C[C@@H]1C(=O)NC2=Nc3cccc(Cl)c3CN21`, 121% (inactive).

Regarding `O=C(NCCO)c1ccc2c(c1)nc(Nc1cccc(Cl)c1)c1ccncc12`, the remaining activity in test [1] is 90% (inactive). Turning to `N[C@@H](CC(=O)O)C(=O)O`, the remaining activity in test [1] is 111% (inactive).

In the case of `C[C@]12CCC(=O)C=C1CC[C@@H]1[C@@H]2[C@@H](O)C[C@@]2(C)[C@H]1CC[C@]2(O)C(=O)CO`, the remaining activity in test [1] was 104% (inactive). On the same count and under the same terms, the result for `O=c1[nH]ccc2c(O)cccc12` reads 117% (inactive); that for `CCCNC[C@H](O)COc1ccccc1C(=O)CCc1ccccc1`, 91.3% (inactive). The same measure, in the same setting: the value for `O=C(O)CN(CCOCCOCCN(CC(=O)O)CC(=O)O)CC(=O)O` was 88.2% (inactive); that for `NS(=O)(=O)C#Cc1ccccc1` was 118% (inactive); that for `CN[C@H](CC(C)C)C(=O)N[C@H]1C(=O)N[C@@H](CC(N)=O)C(=O)N[C@H]2C(=O)N[C@H]3C(=O)N[C@H](C(=O)N[C@H](C(=O)O)c4cc(O)cc(O)c4-c4cc3ccc4O)[C@H](O)c3ccc(c(Cl)c3)Oc3cc2cc(c3O[C@@H]2O[C@H](CO)[C@@H](O)[C@H](O)[C@H]2O[C@H]2C[C@](C)(N)[C@H](O)[C@H](C)O2)Oc2ccc(cc2Cl)[C@H]1O` was 98.6% (inactive). On the same count and under the same terms, the result for `CCn1ccnc1CC1COc2ccccc2O1` (stereo not drawn) reads 112% (inactive); that for `CCCCCCCCCCCCCCCCCCOC[C@H](COP(=O)([O-])OCC[N+](C)(C)C)OC`, 119% (inactive); that for `N[C@H](CO)C(=O)O`, 106% (inactive). For `NOCC(=O)O`, the remaining activity in test [1] is 124% (inactive).

As for `NC(=O)CI`, in test [2], the period change was -0.03 h (inactive). Also, the inhibition in test [3] is -1% (inactive). The fluorescence ratio (interference) in test [4] was 1.1 (inactive). For the same compound, the remaining activity in test [1] was 124% (inactive). For the same compound, the fold change in [5] (stronger effect = lower value) was 1.11 (inactive); in [5] (setting [16]), 1.73. The cell count turned out to be 3640 in test [5] (setting [17]) and 3270 in test [5] (setting [18]). Besides, the compound was classed as inactive in test [6]. Further, the z-score in [7] is -1 (inactive). `COc1ccc2c(c[n+](C)c3c4cc5c(cc4ccc23)OCO5)c1OC`: the period change in test [2] is 0.045 h (inactive). Besides, the parasite load remaining in test [8] was 41.8% (inactive). Further, the viability in [8] was found to be 157%. Further, the inhibition in [3] was -3% (inactive). In test [4], the fluorescence ratio (interference) is 0.9 (inactive). Further, in test [1], the remaining activity is 110% (inactive). The AC50 is 26.4 µM (active) in test [9]; 4.18 µM (active) in test [10]; 5.26 µM (active) in test [11]; 4.17 µM (active) in test [12]; 8.33 µM (active) in test [13]; 5.9 µM (active) in test [14]. Besides, the fold change in test [5] (stronger effect = lower value) is 1.19 (inactive) and 0.771 (inactive); in test [5] (setting [16]), 0.571 and 1.14. The cell count in test [5] (setting [17]) was 525 and 1050; in test [5] (setting [18]), 442 and 1360. In addition, the fold fluorescence in [15] is 7.04 [at 143.5 µM] (inactive). In addition, the compound was classed as inactive in test [6]. In addition, the z-score in test [7] is -1.52 (inactive).
